Sampled rows, rich in hits. Any-hit rate of the full collection: about 12%.
HP1b binding inh = HTS for Inhibitors of HP1-beta Chromodomain Interactions with Methylated Histone Tails | Potency, µM (top dose mostly 114 µM), without a hit: at the highest dose activity change, negative = inhibition, most hits filed as inhibitors | AID 540317, 2011 | actives 0.56% (n = 390,000) | AlphaScreen HP1-beta / biotin-H3K9me3 peptide binding | Chromobox protein homolog 1 (Homo sapiens), P83916; also: nearly all actives have a fitted effect of over 70% in size
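HP1-beta protein (50 nM final) preincubated 30 min at room temperature with biotinylated H3(1-18)K9me3 peptide (50 nM) in PBS pH 7.4, 0.01% Tween-20, then compound added for 30 min. AlphaScreen streptavidin donor/nickel chelate acceptor beads (10 ug/mL final), 30 min dark, luminescence read.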
TDP1 block = qHTS Assay for Inhibitors of Tyrosyl-DNA Phosphodiesterase (TDP1); Tyrosyl-DNA phosphodiesterase 1 (Homo sapiens), Q9NUW8; recombinant TDP1, AlphaScreen DNA substrate cleavage; Potency, µM (highest dose often 130 µM), without a hit: top-dose activity change, negative = inhibition, usual class: inhibitors; actives 0.28% (n = 350,000); AID 485290, 2010; also: % is scaled to controls: 0 for no effect and ±100 for the full control effect; nearly all actives have a fitted effect of over 40% in size
Target sequence (Q9NUW8 whole entry, looked up): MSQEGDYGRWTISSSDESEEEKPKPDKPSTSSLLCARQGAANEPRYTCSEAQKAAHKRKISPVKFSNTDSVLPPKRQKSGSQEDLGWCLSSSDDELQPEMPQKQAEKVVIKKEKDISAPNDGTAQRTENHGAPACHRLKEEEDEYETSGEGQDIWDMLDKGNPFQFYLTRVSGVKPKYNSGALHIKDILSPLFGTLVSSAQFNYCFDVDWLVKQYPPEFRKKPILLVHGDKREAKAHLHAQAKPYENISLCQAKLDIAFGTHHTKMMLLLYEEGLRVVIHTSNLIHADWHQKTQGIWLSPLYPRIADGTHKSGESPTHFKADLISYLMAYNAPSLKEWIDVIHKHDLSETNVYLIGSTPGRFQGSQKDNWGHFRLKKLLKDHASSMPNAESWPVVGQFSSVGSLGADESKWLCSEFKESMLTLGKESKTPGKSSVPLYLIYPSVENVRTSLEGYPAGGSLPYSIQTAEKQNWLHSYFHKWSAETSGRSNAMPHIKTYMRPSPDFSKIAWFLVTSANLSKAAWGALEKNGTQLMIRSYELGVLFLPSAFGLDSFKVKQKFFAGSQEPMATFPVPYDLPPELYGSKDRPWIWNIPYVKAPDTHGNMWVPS
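E. coli-derived human Tdp1, 1 nM final. Cpd preinc 15 min RT; substrate 15 nM final, 5 min RT; AS bead mix 10 ug/ml final, 10 min RT. Signal loss = tyrosine-FITC cleavage. No-enzyme wells = max signal.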
JMJD2A Tudor inh = qHTS Assay for Inhibitors of JMJD2A-Tudor Domain; Lysine-specific demethylase 4A (Homo sapiens), O75164; AlphaScreen JMJD2A-Tudor / H3K4me3 peptide binding; Potency, µM (doses to about 114 µM), inactives show at the highest dose activity change, negative = inhibition, usual class: inhibitors; actives 4.4% (n = 390,000); AID 504339, 2011; also: % is scaled to controls: 0 for no effect and ±100 for the full control effect; nearly all actives have a fitted effect of over 50% in size
Sfp PPTase inh = qHTS Assay for Inhibitors of Bacillus subtilis Sfp phosphopantetheinyl transferase (PPTase); Potency, µM, for inactives: largest response in the series, negative = inhibition, actives largely listed as inhibitors; 4'-phosphopantetheinyl transferase ffp (Bacillus subtilis), Q9F4F7; AID 1490, 2009; actives 3.5% (n = 310,000); Biochemical Sfp PPTase activity, qHTS;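 also: the enzyme is Sfp with the accession as filed and its product quenches rhodamine fluorescence; 0% = enzyme reaction without inhibitor and -100% = no enzyme wells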
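Reaction rates are the 30-min fluorescence difference (ex 525, em 598 nm) in wells containing 15 nM Sfp, 5 uM rhodamine-CoA and 12.5 uM BHQ-2-YbbR at pH 7.6 with 10 mM MgCl2.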
BAZ2B inh = qHTS Assay for Inhibitors of BAZ2B | Bromodomain adjacent to zinc finger domain protein 2B (Homo sapiens), Q9UIF8 | AlphaScreen BAZ2B-H3K14Ac peptide displacement | Potency, µM (top dose mostly 114 µM), for the others: at the top dose activity change, negative = inhibition, most hits filed as inhibitors | actives 4.4% (n = 360,000); also: % is scaled to controls: 0 for no effect and ±100 for the full control effect; nearly all actives have a fitted effect of over 60% in size
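AlphaScreen displacement: compounds (up to 110uM) incubated 30 min at room temperature with a preformed 50 nM BAZ2B/50 nM biotinylated H3K14Ac peptide complex in PBS pH 7.4 with Tween-20. Donor and acceptor beads at 10 ug/mL final added, 20 min light-protected before reading.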
G9a block = qHTS Assay for Inhibitors of Histone Lysine Methyltransferase G9a; Histone-lysine N-methyltransferase EHMT2 (Homo sapiens), Q96KQ7; G9a H3K9 monomethylation, AlphaScreen, 2 h; Potency, µM (top dose mostly 102 µM), without a hit: at the top dose activity, negative = inhibition, usual class: inhibitors; actives 8.8% (n = 350,000); AID 504332, 2011; also: % is scaled to controls: 0 for no effect and ±100 for the full control effect; nearly all actives have a fitted effect of over 75% in size
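Signal arises when biotinylated H3K9 peptide, once monomethylated, bridges streptavidin donor and antibody-captured acceptor beads. Enzyme at 20 nM was preincubated 15 min with test compounds; peptide 500 nM and SAM 20 uM then reacted for 2 h.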
* = called active by the depositor; [ ] = dose if it differs, or a comment. Calls follow the shape of the dose curve; as a rule, active = well fitted curve in the direction sought with a large enough effect; inconclusive = small, poorly fitted or top-dose-only effect, or another doubt; inactive = no such curve, though single readings can be large; an effect the other way counts as inactive or inconclusive. Potency is read from the fitted curve at half-maximal effect.

Screening COc1ccc(NCC(O)Cn2c(C)c(C)c3ccccc32)cc1 (centres undefined) returned HP1b binding inh 40µM*, TDP1 block 10%, JMJD2A Tudor inh inconclusive, Sfp PPTase inh 5% and BAZ2B inh 40µM*.
For COc1cccc(C2Nc3ccccc3C(=O)N2O)c1O (centres undefined) the results were HP1b binding inh 20%, TDP1 block 5%, JMJD2A Tudor inh -23%, Sfp PPTase inh 1%, BAZ2B inh inconclusive and G9a block 10%[59 µM].
`C[C@@H](C(=O)Nc1ccc2ccccc2c1)[C@@H]1C[C@@]1(C)[C@@H](NS(=O)(=O)c1ccc(-c2ccccc2)cc1)c1ccccc1` gave TDP1 block 7% and Sfp PPTase inh 26%.
`CC(C)(C)NC(=O)C(=O)NNC(=O)c1cccc(Br)c1` gave HP1b binding inh 39%, TDP1 block 5%, JMJD2A Tudor inh -12%[57.1 µM], Sfp PPTase inh -15%, BAZ2B inh inconclusive and G9a block 26%.
O=S(=O)(c1ccc(F)cc1)c1nc(-c2ccc(F)cc2)oc1NCCN1CCOCC1 was read as HP1b binding inh 13%, TDP1 block 4%, JMJD2A Tudor inh -22%[57.1 µM], Sfp PPTase inh -5%, BAZ2B inh -8% and G9a block 50µM*.
`CC(=O)NCCNc1ncnc2ccc(-c3ccc4c(c3)OCO4)cc12` gave Sfp PPTase inh -5% and G9a block -29%[0.501 µM].
For Cc1cc(Nc2cc(Cl)nc(Sc3ccc(NC(=O)C4CC4)cc3)n2)n[nH]1 the results were HP1b binding inh 61% and JMJD2A Tudor inh -28%.
Cc1ccc(S(=O)(=O)N(CC(=O)NCCSCc2ccco2)c2ccc(F)cc2)cc1 was read as TDP1 block 3%, Sfp PPTase inh 56µM* and BAZ2B inh inconclusive.
Nc1nc(NC(=O)C(Cl)(Cl)Cl)nn1-c1ccccc1 was read as HP1b binding inh 11%, TDP1 block 1%, JMJD2A Tudor inh 25µM*, Sfp PPTase inh 4%, BAZ2B inh 8.9µM* and G9a block 16%.
Screening COc1cc(OC)cc(C(=O)N2CCC3(CC2)NCCc2[nH]cnc23)c1 returned HP1b binding inh 35%, TDP1 block 1%, JMJD2A Tudor inh -25%, Sfp PPTase inh 12% and BAZ2B inh inconclusive.
For CCC(Oc1ccc2c(c1)C(=O)CC(C)(C)O2)C(=O)NCCN1CCCCCC1 (centres undefined) the results were HP1b binding inh inconclusive, TDP1 block -3%, JMJD2A Tudor inh 45µM*, Sfp PPTase inh inconclusive, BAZ2B inh inconclusive and G9a block 13µM*.
COc1cc(NS(=O)(=O)c2cccc([N+](=O)[O-])c2)c2ncccc2c1 was read as TDP1 block 22%, JMJD2A Tudor inh 56µM* and Sfp PPTase inh 14%.
`Cn1cccc1C(=O)OCC(=O)NC(=O)NC1CCCCC1` gave HP1b binding inh 36%, TDP1 block -2%, JMJD2A Tudor inh -26%, Sfp PPTase inh 11%, BAZ2B inh -29% and G9a block -18%.
`O=c1/c(=C/c2ccco2)sc2n1CN(c1ccccc1)CN=2` gave HP1b binding inh 0%, TDP1 block -3%, JMJD2A Tudor inh -18%, Sfp PPTase inh 2%, BAZ2B inh -6% and G9a block 13µM*.
`CCN1CCOC(=O)C1CC(=O)Nc1cccc(OC)c1` (centres undefined) gave HP1b binding inh 4%, TDP1 block 6%, JMJD2A Tudor inh -7%, BAZ2B inh -30% and G9a block inconclusive.
Screening CCN(CC)c1ccc(NC(=O)Nc2ccccc2)cc1 returned HP1b binding inh inconclusive, JMJD2A Tudor inh inconclusive, Sfp PPTase inh -5%, BAZ2B inh inconclusive and G9a block 8.9µM*.
CCOc1ccc(S(=O)(=O)N(C(C)=O)c2ccc3oc(C)c(C(=O)OC)c3c2)cc1 was read as HP1b binding inh 19%, JMJD2A Tudor inh -2%, BAZ2B inh -1% and G9a block 1%[59 µM].
Screening CCc1ccc(S(=O)(=O)c2c(C(=O)c3ccc(C)c(C)c3)cnc3ccccc23)cc1 returned HP1b binding inh 13%, TDP1 block 0%, JMJD2A Tudor inh -20%, BAZ2B inh -25% and G9a block inconclusive.
Screening O=C1CSC(=Nc2ccc(Cl)cc2)N1Cc1cccnc1 returned HP1b binding inh 32%, TDP1 block 4%, JMJD2A Tudor inh 6%, Sfp PPTase inh -2%, BAZ2B inh -9% and G9a block 1%.
`CCc1ccc(-c2nn[nH]n2)cc1` gave HP1b binding inh 27%, TDP1 block 2%, JMJD2A Tudor inh -1%, Sfp PPTase inh 7%, BAZ2B inh inconclusive and G9a block 2%[59 µM].
Screening Cc1csc(=Nc2cccnc2)n1CC1CCCCC1 returned HP1b binding inh 6%, TDP1 block 4%, JMJD2A Tudor inh -22%, Sfp PPTase inh -11%, BAZ2B inh 45µM* and G9a block inconclusive.
For CCn1c(=O)cc(SCC(=O)N2CCN(c3cc(C)ccc3C)CC2)c2ccccc21 the results were HP1b binding inh 9%, TDP1 block 7%, JMJD2A Tudor inh -34%, BAZ2B inh -29% and G9a block inconclusive.
For O=C1c2ccccc2NC(c2ccc([N+](=O)[O-])cc2)N1O (centres undefined) the results were HP1b binding inh 13%, TDP1 block 5%, JMJD2A Tudor inh 0%, Sfp PPTase inh -6%, BAZ2B inh -29% and G9a block 56µM*.
Screening Cc1ccc(S(=O)(=O)N/N=C\c2cn(CC(N)=O)c3ccccc23)cc1C returned HP1b binding inh 26%, TDP1 block 6%[56.1 µM], JMJD2A Tudor inh -18%, Sfp PPTase inh 7%, BAZ2B inh inconclusive and G9a block 79µM*.
`COc1cc(/C=N/NC(=O)C(Cc2c[nH]c3ccccc23)NC(=O)OCC(C)C)cc([N+](=O)[O-])c1OCc1ccccc1` (centres undefined) gave HP1b binding inh 27%, TDP1 block 10%, JMJD2A Tudor inh -17%, Sfp PPTase inh 16%, BAZ2B inh -37% and G9a block inconclusive.
